From the supplement of paper PMC6555819

Experiments:
Test in all cases: PBM binding z-score (relative to random genomic background probes); higher = stronger binding; sequences stand for … in GC…GCGATTGACAGCGTAGAATGAAGG
[1] = test system: RARb homodimer (NR concentration 270 nM)
Summary of the method: (§1)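 Custom Agilent 4×180K protein-binding microarrays carried double-stranded probes, each with a 34-nt variable region. These regions held direct-repeat seeds, single-nucleotide variants, half-site ablations and random human genomic background sequences. Ligand-free nuclear receptor dimers were incubated on the arrays for 1 h, antibodies against each partner (one per run) detected binding, and scanned fluorescence was regression-normalized. Binding z-scores take the random background probes as reference.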

[2] = test system: RARg:RXRa (NR concentration 270 nM, RXRa partner concentration 90 nM)
Summary of the method: as §1

[3] = test system: RARg homodimer (NR concentration 270 nM)
Summary of the method: as §1

[4] = test system: RXRa DBDmut IVT, anti-RXR (DBD mutation: RXRa K156A/R161A, NR concentration 90 nM)
Summary of the method: as §1

[5] = test system: RXRa homodimer (NR concentration 180 nM)
Summary of the method: as §1

[6] = test system: THRa:RXRa (NR concentration 90 nM, RXRa partner concentration 90 nM)
Summary of the method: as §1

[7] = test system: THRa homodimer (NR concentration 90 nM)
Summary of the method: as §1

[8] = test system: VDR homodimer (NR concentration 270 nM)
Summary of the method: as §1

Sequence | PBM binding z-score [1] | PBM binding z-score [2] | PBM binding z-score [3] | PBM binding z-score [4] | PBM binding z-score [5] | PBM binding z-score [6] | PBM binding z-score [7] | PBM binding z-score [8]
TCTCGGAGGACACGCAAGGTCAGAGCTCGACATC | 3.96 | 3.16 | 3.84 | 1.23 | 2.01 | 4.25 | 2.64 | 1.06
GGAACGAGGGCTAAGTTGATAGCATCTGTCGACG | -0.586 | -0.0723 | 0.11 | 0.186 | -0.114 | -0.638 | -0.828 | -0.365
GCTTGGAGATCAAGGTTAAGAAAGACTAAGCTAA | 0.301 | 0.332 | 0.139 | -0.28 | 1 | 1.16 | -0.468 | 0.0219
TAGCCTAGGTCATGAGGGCCAGTATAGTGTCGGC | 3.01 | 4.06 | 4.57 | 0.234 | 3.23 | 3.04 | 0.958 | 0.404
TCTAATAGTTGATTAGGGCAACCGAAACAGCGGA | 0.599 | 0.338 | 0.66 | 0.755 | 0.708 | 0.551 | -0.0484 | -0.0344
AATACAGGGTCATCGTAGGCCAGAGTGCGCACAG | 3.68 | 5.64 | 4.81 | 3.12 | 6.37 | 4.6 | 1.4 | 3.2
CAAACTAGGTCACCGGAAGGTCAAAGGCCGCATG | 5.41 | 8.42 | 7.47 | 1.23 | 6.36 | 4.56 | 2.79 | 2.8
